Data reported in PubChem BioAssay.
Active and inactive are the calls of the source.

Columns and labels:
[1] = system: Plasmodium falciparum Sir2 (PF13_0152, Sir2A); test: pfSir2 binders on small-molecule microarrays, primary screen, biochemical, small-molecule microarray, 635 nm fluorescence (AID 1098); conditions: small-molecule microarray binding, fluorescence 635 nm; higher = more signal;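 note: score merges spot fluorescence intensity with its signal-to-noise ratio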
[2] = small-molecule microarray binders of probe aDKK1, primary screen, biochemical, biotinylated probe, 635/667 nm fluorescence (AID 1099); conditions: higher = more signal;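 note: score merges 667nm spot fluorescence with signal to noise across triplicate slides; reference of the scale not given here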
[3] = small-molecule microarray binders of probe aCHRDL2, primary screen, biochemical, biotinylated probe, 635/667 nm fluorescence (AID 1100); conditions: higher = more signal
[4] = splicing luciferase reporter signal modulators, primary screen, spliceosome inhibition project, cell-based, HEK293, splice +/- reporter (AID 1101); conditions: luminescence, 24 h, higher = more signal, called active from +8 up or from −8 down;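 note: HEK293 cells carrying a splicing-competent luciferase reporter gene; test concentration not given here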
[5] = biological target: Fibroblast growth factor 10 (Homo sapiens) (UniProt O15520); test: FGF10 binders on small-molecule microarrays, primary screen, biochemical, small-molecule microarray, 635 nm fluorescence (AID 1102); conditions: FGF10 binding, fluorescence 635 nm, higher = more signal
[6] = system: glycogen synthase kinase-3 (GSK3A per assay name; protocol says GSK3B); test: GSK3 binders on small-molecule microarrays, primary screen, biochemical, small-molecule microarray, 635 nm fluorescence, GSK3A (AID 1103); conditions: small-molecule microarray binding, fluorescence 635 nm; higher = more signal; note: the record names both GSK3A and GSK3B
[7] = biological target: Epidermal growth factor receptor (Homo sapiens) (UniProt P00533); test: EGFR binders on small-molecule microarrays, primary screen, biochemical, small-molecule microarray, 635 nm fluorescence (AID 1104); conditions: EGFR binding, higher = more signal;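 note: score merges 667 nm emission intensity with spot signal to noise over triplicate slides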
[8] = biological target: Follistatin-related protein 3 (Homo sapiens) (UniProt O95633); test: FSTL3 binders on small-molecule microarrays, primary screen, biochemical, small-molecule microarray, 635 nm fluorescence (AID 1105); conditions: FSTL3 binding, higher = more signal;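 note: score merges emission near 667 nm and signal to noise per printed spot across three slides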
[9] = biological target: Dickkopf-related protein 1 (Homo sapiens) (UniProt O94907); test: DKK1 binders on small-molecule microarrays, primary screen, biochemical, small-molecule microarray, 635 nm fluorescence scan (AID 1106); conditions: DKK1 binding, higher = more signal;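 note: score merges emission near 667 nm with signal to noise over three replicate slides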
[10] = system: Inhibin beta A chain (activin A); test: INHBA (activin A) binders on microarrays, primary screen, biochemical, small-molecule microarray, 635 nm fluorescence scan (AID 1107); conditions: small-molecule microarray binding, higher = more signal;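 note: mouse activin A protein probed at 4.33 µg/mL on printed slides; score merges bound-protein fluorescence near 667 nm with spot signal-to-noise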

Dickkopf-related protein 1 (Homo sapiens), sequence (O94907 whole entry, looked up): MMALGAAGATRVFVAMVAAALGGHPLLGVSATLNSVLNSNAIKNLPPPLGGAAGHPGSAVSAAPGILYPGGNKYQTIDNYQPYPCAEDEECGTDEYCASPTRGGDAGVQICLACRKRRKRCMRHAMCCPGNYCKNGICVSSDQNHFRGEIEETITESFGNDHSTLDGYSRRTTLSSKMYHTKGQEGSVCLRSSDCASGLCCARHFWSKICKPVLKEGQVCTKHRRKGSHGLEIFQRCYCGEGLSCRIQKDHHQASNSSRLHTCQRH
Epidermal growth factor receptor (Homo sapiens), sequence (P00533 whole entry, looked up): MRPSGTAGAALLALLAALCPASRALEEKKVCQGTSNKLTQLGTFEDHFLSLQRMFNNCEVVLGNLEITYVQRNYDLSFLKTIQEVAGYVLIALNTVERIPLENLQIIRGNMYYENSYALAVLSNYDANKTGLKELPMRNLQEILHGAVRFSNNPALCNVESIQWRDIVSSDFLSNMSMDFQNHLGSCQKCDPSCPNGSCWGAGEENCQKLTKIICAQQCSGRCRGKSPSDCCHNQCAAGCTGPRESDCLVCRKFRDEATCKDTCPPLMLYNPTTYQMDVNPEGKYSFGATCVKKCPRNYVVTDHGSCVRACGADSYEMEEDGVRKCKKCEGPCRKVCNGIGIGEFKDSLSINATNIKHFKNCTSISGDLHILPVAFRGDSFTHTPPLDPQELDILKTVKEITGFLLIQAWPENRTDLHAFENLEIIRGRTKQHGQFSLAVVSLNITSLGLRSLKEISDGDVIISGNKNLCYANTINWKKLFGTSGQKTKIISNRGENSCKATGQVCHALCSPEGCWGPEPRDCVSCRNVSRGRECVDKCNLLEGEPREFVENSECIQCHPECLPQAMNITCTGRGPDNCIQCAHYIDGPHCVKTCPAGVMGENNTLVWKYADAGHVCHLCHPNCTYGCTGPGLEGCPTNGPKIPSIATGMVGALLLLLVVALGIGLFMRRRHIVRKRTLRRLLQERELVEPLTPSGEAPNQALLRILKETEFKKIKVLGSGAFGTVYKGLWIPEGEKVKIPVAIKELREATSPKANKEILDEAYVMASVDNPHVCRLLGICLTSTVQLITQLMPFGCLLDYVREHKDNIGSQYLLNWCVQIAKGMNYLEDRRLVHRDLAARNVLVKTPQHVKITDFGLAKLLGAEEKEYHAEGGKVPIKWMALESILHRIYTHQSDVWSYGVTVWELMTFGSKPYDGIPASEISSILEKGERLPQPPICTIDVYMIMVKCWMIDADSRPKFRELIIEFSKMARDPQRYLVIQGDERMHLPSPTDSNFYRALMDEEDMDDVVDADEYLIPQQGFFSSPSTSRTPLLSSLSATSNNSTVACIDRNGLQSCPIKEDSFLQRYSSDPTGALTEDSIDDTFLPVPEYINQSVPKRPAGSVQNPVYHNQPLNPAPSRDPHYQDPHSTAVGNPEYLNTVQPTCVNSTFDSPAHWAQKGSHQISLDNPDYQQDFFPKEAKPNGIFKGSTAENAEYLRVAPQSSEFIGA
Fibroblast growth factor 10 (Homo sapiens), sequence (O15520 whole entry, looked up): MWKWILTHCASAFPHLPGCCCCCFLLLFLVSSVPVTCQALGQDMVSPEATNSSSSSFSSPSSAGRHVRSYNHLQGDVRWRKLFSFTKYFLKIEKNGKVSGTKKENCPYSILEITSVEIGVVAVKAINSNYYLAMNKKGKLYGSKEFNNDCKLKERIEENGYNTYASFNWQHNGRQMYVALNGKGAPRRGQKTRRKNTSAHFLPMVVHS
Follistatin-related protein 3 (Homo sapiens), sequence (O95633 whole entry, looked up): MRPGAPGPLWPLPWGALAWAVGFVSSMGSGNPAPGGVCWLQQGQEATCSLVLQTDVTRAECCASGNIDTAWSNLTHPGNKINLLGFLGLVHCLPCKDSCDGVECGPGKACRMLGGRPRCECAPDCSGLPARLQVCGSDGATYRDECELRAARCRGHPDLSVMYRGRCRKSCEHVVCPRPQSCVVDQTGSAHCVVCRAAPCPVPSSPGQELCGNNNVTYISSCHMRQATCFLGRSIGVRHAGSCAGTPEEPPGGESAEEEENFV

Compound	composite z-score [1]	composite z-score [2]	composite z-score [3]	z-score [4]	composite z-score [5]	composite z-score [6]	composite z-score [7]	composite z-score [8]	composite z-score [9]	composite z-score [10]
[N-]=[N+]=NCc1ccccc1C[C@]1(C(=O)O)N=C(c2ccc(OCCCO)cc2)O[C@H]1c1ccccc1	1.44	0.181	1.06	0.624 (inactive)	-0.2	0.102	-1	-0.627	-0.94	0.884
O=C(CS)NCCCCCCNC(=O)[C@H]1C[C@H]2C(=O)N3CCC[C@H]3C(=O)N2[C@H]1c1cccc(OCCO)c1	1.86	-0.037	-0.109	0.5 (inactive)	1.08	1.34	0.543	0.575	0.904	0.683
O=C1[C@]2(CO)C=C(Br)[C@@H](C[C@@H]2c2ccccc2)[C@@]12CO2	0.628	0.0144	0.0065	0.359 (inactive)	0.208	-0.626	-0.135	0.419	0.357	0.263
CC(C)C[C@@H]1NC(=O)[C@H]2C[C@@H](C(=O)NCCCCCCNC(=O)CS)[C@@H](c3cccc(OCCO)c3)N2C1=O	1.54	0.0362	-0.139	-0.576 (inactive)	1.39	1.27	1.23	1.49	1.94	0.525
COC(=O)c1ccc(C23CC2(C(NP(=O)(c2ccccc2)c2ccccc2)c2ccccc2)C3)cc1 (stereo not given)	0.36	1.83	1.39	-3.03 (inactive)	0.831	-0.0094	0.134	0.835	-0.63	0.893
C=C[C@@H](COC(C)=O)N(Cc1ccccc1[N+](=O)[O-])S(=O)(=O)c1ccc(Br)cc1	1.31	0.278	-0.0205	-2.18 (inactive)	0.863	1.16	1.2	1.39	1.82	1.16
COC(=O)[C@@]1(Cc2ccccc2)[C@H]2c3cc(C(=O)N(C)C)n(Cc4cc(C)n(C)n4)c3C[C@H]2CN1C(=O)c1ccccc1	1.32	0.866	0.947	-1.26 (inactive)	0.0408	0.764	0.3	0.642	-0.72	1.11
CCOC(=O)C1=CCC(c2ccc(C#N)cc2)N(S(=O)(=O)c2ccc(C)cc2)C1 (stereo not given)	1.13	1.22	1.05	-0.415 (inactive)	0.637	1.29	0.555	1.21	-0.0007	0.2
CCCC[C@H]1OB(O)C[C@H]2C1=C(C)C[C@H]1C(=O)N(Cc3ccccc3)C(=O)[C@H]12	0.148	-0.109	-0.665	0.0984 (inactive)	1.13	0.507	0.244	1.25	0.999	0.181
N#Cc1ccc(NN2C(C(O)c3ccc([N+](=O)[O-])cc3)C=CC3C(=O)N(c4ccccc4)C(=O)C32)cc1 (stereo not given)	1.29	0.829	1.08	2.23 (inactive)	0.626	0.751	0.0159	0.422	-0.392	0.787
O=C(OCCF)C1=CCC(c2cccc(Cl)c2)O1 (stereo not given)	-0.229	-0.0052	-0.325	-0.824 (inactive)	0.0899	0.644	0.119	0.151	-0.183	0.44
O=C(NCc1ccccc1)[C@]1(CCS(=O)(=O)c2ccccc2)N=C(c2ccc(OCCCO)cc2)O[C@@H]1c1ccccc1	1.31	0.255	0.264	0.637 (inactive)	1.42	1.32	0.325	1.41	0.168	0.604
C=CCNC(=O)[C@@H]1[C@H]2C(=O)O[C@H](c3ccccc3)[C@H](c3ccccc3)N2[C@H](c2ccccc2OCCO)[C@@]12C(=O)Nc1ccc(C#CC3=CCCCC3)cc12	0.71	-0.0328	0.111	-0.829 (inactive)	1.22	1.32	0.478	1.38	0.479	0.982
COCCCNC(=O)[C@@]1(C)c2ccccc2C(=O)N(Cc2cc(C(F)(F)F)cc(C(F)(F)F)c2)[C@H]1c1ccc(CO)cc1	1.48	-0.0291	0.945	0.803 (inactive)	-0.607	-0.514	-1.24	-0.875	-1.62	-0.754
[N-]=[N+]=NCc1ccccc1C[C@@]1(C(=O)N2CCOCC2)N=C(c2ccc(OCCCO)cc2)O[C@@H]1c1ccccc1CN=[N+]=[N-]	1.63	1.22	1.37	-0.429 (inactive)	1.46	0.965	0.422	0.656	-0.0757	0.811
COCC(=C=CC[C@H](O)c1ccc(OCCO)cc1)C[C@H](O)c1cc(Cl)cc(Cl)c1O	0.654	-0.268	-0.0229	-2.51 (inactive)	1.55	0.26	0.0404	1.11	-0.043	0.598
C=C(COC)C(=O)CC[C@H](OC(C)=O)c1cccc(OCCO)c1	-0.443	-0.305	-0.0122	-0.637 (inactive)	1.06	0.121	-0.92	-0.249	-0.118	0.35
CC(C)=CCCC(C)=CC(O)C1C=CC2C(=O)N(c3ccccc3)C(=O)C2N1Nc1ccccc1 (stereo not given)	1.36	1.21	0.997	1.18 (inactive)	1.05	0.978	0.251	1.38	0.113	1.06
CCOC(=O)C[C@H]1[C@H](OC(=O)c2ccc(-c3ccccc3)cc2)[C@@H](NC(=O)c2ccc3ccccc3c2)c2cc(OCCCO)ccc2N1C(=O)Cc1ccc(OC)cc1	-0.517	-0.0669	-0.269	-0.334 (inactive)	-0.383	0.247	-0.245	0.368	-0.416	0.487
C[N+](C)(C)CCCCCCNC(=O)[C@H]1C[C@H]2C(=O)N3CCC[C@H]3C(=O)N2[C@H]1c1ccc(O)cc1	1.07	-0.258	-0.201	-0.677 (inactive)	0.205	0.196	-0.278	0.196	0.744	1.03
CCN(CC)c1ccc(N2CC=CC34O[C@@H]5C=CCCOC(=O)C5[C@H]3C(=O)N(CCCCCO)[C@@H]4C2=O)cc1 (stereo not given in full)	-0.144	-0.0409	0.0109	-0.779 (inactive)	-0.292	-0.139	-0.76	-0.339	-0.182	1.52
O=C1O[C@@H](c2ccccc2)[C@@H](c2ccccc2)N2[C@@H](c3ccc(OCCO)cc3)[C@]3(C(=O)Nc4ccccc43)[C@@H](C(=O)Nc3nc4ccccc4s3)[C@H]12	1.66	0.738	0.478	-0.876 (inactive)	1.31	1.07	0.528	1.15	0.651	0.411
O=C1C[C@@](C(=O)NC2CC2)(c2ccc([N+](=O)[O-])cc2)[C@@H](c2ccc(CO)cc2)N1CC12CC3CC(CC(C3)C1)C2	1.3	-0.0801	0.782	-1.42 (inactive)	0.474	0.612	0.1	0.925	0.253	0.571
C=CCC(OC(C)=O)[C@@H]1[C@@H](N(Cc2ccc(-c3ccccc3)cc2)C(=O)Cc2ccc(F)cc2)c2cc(OCCCO)ccc2N1C(=O)c1ccc2ccccc2n1 (stereo not given in full)	0.295	0.0021	0.531	-0.457 (inactive)	0.0915	-0.226	-0.294	-0.112	-0.221	1.27
CN(C)CCCNC(=O)[C@@]1(Cc2ccccc2I)c2ccccc2C(=O)N(Cc2ccccc2C(F)(F)F)[C@H]1c1ccc(CO)cc1	0.278	0.234	0.86	-1.55 (inactive)	-0.75	0.391	-1.62	-1.34	-1.33	0.094
Cc1cc(C)c(C(O)C2C=CC3C(=O)N(C)C(=O)C3N2Nc2ccccc2)c(C)c1 (stereo not given)	1.13	1.84	0.796	0.55 (inactive)	0.636	0.399	0.745	0.38	0.209	1.25
CC(C)NC(=O)[C@@H]1c2ccccc2C(=O)N(Cc2ccccc2)[C@H]1c1ccc(CO)cc1	1.62	0.652	1.11	0.00875 (inactive)	0.462	0.263	-1.41	-0.942	-1.05	-0.212
